Test results as given in the supplement of paper PMC12350171.
Counter-ions that a name gives are not always drawn. Values without a mark were called inactive.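 Rule for the calls: active = normalised median growth AUC below 0.1 of DMSO control; inactive = AUC 0.1 or higher.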

Test system: S. enterica typhimurium tolC KO
Assay: growth AUC normalised to DMSO control (median) (fraction of control); higher = less growth inhibition, active = hit call of the paper
Details: 20 µM
In short: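 Strains were passaged twice overnight without oxygen, then grown in mGAM in 96-well plates with each approved-drug library compound at 20 μM and 1% DMSO, starting at OD578 0.01. OD578 was read hourly for 24 h inside an anaerobic incubator. Curves were truncated at entry into stationary phase, and the trapezoidal-rule area under the curve was normalised to same-plate vehicle wells. The value is the median across three biological replicates.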
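Note: active when median AUC fell below 0.1.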

Row | SMILES | growth AUC normalised to DMSO control
1 | CN(C)CCOc1ccc(/C(=C(/CCCl)c2ccccc2)c2ccccc2)cc1 [Toremifene] | 0.983
2 | O=C1Nc2ccc(Cl)cc2[C@@](C#CC2CC2)(C(F)(F)F)O1 [Efavirenz] | 0.261
3 | CO[C@@H]1[C@@H](O[C@@H]2O[C@H](C)[C@@H](O[C@H]3C[C@@](C)(O)[C@@H](OC(=O)CC(C)C)[C@H](C)O3)[C@H](N(C)C)[C@H]2O)[C@@H](CC=O)C[C@@H](C)[C@@H](O)/C=C/C=C/C[C@@H](C)OC(=O)C[C@H]1OC(C)=O [Josamycin] | 0.0649 (active)
4 | O=C(NCCNCC(O)COc1ccc(O)cc1)N1CCOCC1 (configuration not stated) [Xamoterol hemifumarate] | 0.99
5 | CCN(CC)CCCC(C)Nc1c2ccc(Cl)cc2nc2ccc(OC)cc12 (configuration not stated) [Quinacrine dihydrochloride hydrate] | 0.978
6 | C[C@H]1C[C@H]2[C@@H]3CCC4=CC(=O)C=C[C@]4(C)[C@@]3(F)[C@@H](O)C[C@]2(C)[C@@]1(O)C(=O)CO [Betamethasone] | 0.991
7 | CCCCC(CC)CNC(=N)NC(=N)NCCCCCCNC(=N)NC(=N)NCC(CC)CCCC (configuration not stated) [Alexidine dihydrochloride] | 0.964
8 | COc1ccc(C(=O)NCc2cccnc2)cc1C(=O)NCc1cccnc1 [Picotamide monohydrate] | 0.998
9 | C[C@@H](c1ncncc1F)[C@](O)(Cn1cncn1)c1ccc(F)cc1F [Voriconazole] | 0.998
10 | NCC[C@H](O)C(=O)N[C@@H]1C[C@H](N)[C@@H](O[C@H]2O[C@H](CN)[C@@H](O)[C@H](O)[C@H]2O)[C@H](O)[C@H]1O[C@H]1O[C@H](CO)[C@@H](O)[C@H](N)[C@H]1O [Amikacin hydrate] | 0.995
11 | CO[C@H]1/C=C/O[C@@]2(C)Oc3c(C)c(O)c4c(O)c(c(/C=N/N5CCN(C)CC5)c(O)c4c3C2=O)NC(=O)/C(C)=C\C=C\[C@H](C)[C@H](O)[C@@H](C)[C@@H](O)[C@@H](C)[C@H](OC(C)=O)[C@@H]1C [Rifampicin] | 0.254
12 | CC(C)NCC(O)COc1cccc2[nH]ccc12 (configuration not stated) [Pindolol] | 1.01
13 | NCCCC[C@H](N[C@@H](CCc1ccccc1)C(=O)O)C(=O)N1CCC[C@H]1C(=O)O [Lisinopril] | 0.997
14 | Cc1cccc(Nc2ccccc2C(=O)O)c1C [Mefenamic acid] | 1.01
15 | CN(C)CCC(c1ccccc1)c1ccccn1 (configuration not stated) [Pheniramine maleate] | 1.01
16 | COc1cc(-c2ccc(=O)[nH]n2)ccc1OC(F)F [Zardaverine] | 0.997
17 | CCOc1ccc2c(c1)C(C)=CC(C)(C)N2 [Ethoxyquin] | 1
18 | CN1CCCCC1CCN1c2ccccc2Sc2ccc([S+](C)[O-])cc21 (configuration not stated) [Mesoridazine besylate] | 0.944
19 | CC(C)NCC(O)c1ccc(O)c(O)c1 (single isomer, unassigned; (-)) [(-) Isoproterenol hydrochloride] | 0.992
20 | CO/N=C(\C(=O)N[C@@H]1C(=O)N2C(C(=O)O)=C(C[N+]3(C)CCCC3)CS[C@H]12)c1csc(N)n1 [Cefepime hydrochloride] | 0.00189 (active)
21 | N=C(N)N1CCc2ccccc2C1 [Debrisoquin sulfate] | 1
22 | CC(=O)O[C@]1(C(C)=O)CC[C@H]2[C@@H]3C=C(C)C4=CC(=O)CC[C@]4(C)[C@H]3CC[C@@]21C [Megestrol acetate] | 0.931
23 | N=C(N=C(N)N)N1CCOCC1 [Moroxidine hydrochloride] | 0.992
24 | c1ccc2[nH]c(-c3cscn3)nc2c1 [Tiabendazole] | 0.995
25 | CN(C)[C@@H]1C(=O)C(C(N)=O)=C(O)[C@@]2(O)C(=O)C3=C(O)c4c(O)ccc(Cl)c4[C@@H](O)[C@H]3C[C@@H]12 [Demeclocycline hydrochloride] | 0.00561 (active)
26 | COc1c2occc2c(OC)c2c(=O)cc(C)oc12 [Khellin] | 0.985
27 | CN1CCN(C(c2ccccc2)c2ccccc2)CC1 [Cyclizine hydrochloride] | 0.998
